About 79,000 compounds went through this panel and 15% of them were active in at least one assay; those are over-represented in the sample as a whole. Calls of active or inactive are those of the source. Cut-off read from the data, not from the text of the source: active = growth inhibition above about 70%; inactive = the rest.

A short description of this test: NCI Yeast Anticancer Drug Screen. Data for the mec2-1 strain (AID 157). Particulars: S. cerevisiae mec2-1 strain, at 5.0 µM (retest, dose inferred, filed as 0.5), hits give high values. The procedure, abridged: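 Readout is yeast growth inhibition, normalised to vehicle-treated controls, in the mec2-1 strain exposed to compound.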
On to `CCc1ccc(/C(C)=N/NC(N)=S)cc1`, for which the growth inhibition is -4% (inactive).

Regarding `CC(C)/C=C1\CCOC1=O`, the growth inhibition is -3% (inactive).

On to `COc1c(C(=O)/C(=N/Nc2ccccc2)C(C)=O)c(O)c(OC)c2occc12`, for which the growth inhibition was -18% (inactive).

Regarding `COc1ccc(CC/C(=N/O)c2ccccc2)cc1`, the growth inhibition is -3% (inactive).

Regarding `CCOC(=O)C1(C#N)C(c2ccccc2)C1(C#N)C#N` (stereo not given), the growth inhibition was 29% (inactive).

Regarding `COc1ccc(OC)c(/C=C/NC=O)c1`, the growth inhibition is -11% (inactive).

As for `CC(=O)Oc1ccc(-c2ccc(Br)cc2)cc1`, the growth inhibition was -3% (inactive).

As to `COC(=O)/C(C#N)=C/c1cc(OC)c(O)cc1Br`, the growth inhibition was 31% (inactive).

For `CCC(C1SC(=S)NC1=O)C1SC(=S)NC1=O` (stereo not given), the growth inhibition is -1% (inactive).

Regarding `CCC(C)c1ccc(O)c(C(C)c2ccccc2)c1` (stereo not given), the growth inhibition is 41% (inactive).

Consider `C/C(=N\NC(=S)N1CCN(c2ccccc2)CC1)c1nccs1`, for which the growth inhibition is 56% (inactive).

As for `COc1ccc2c(C(=O)c3ccccc3)c3[n+](cc2c1OC)CCc1cc2c(cc1-3)OCO2`, the growth inhibition was -21% (inactive).

For `Cc1cccc(C[N+](C)(C)CCCO)c1C`, the growth inhibition was 4% (inactive).

Take `c1ccc(N=C2SC3=NCCN3C2=Nc2ccccc2)cc1`: the growth inhibition is 7% (inactive).

Turning to `Cc1ccc(SCc2ccccc2Cl)nn1`, the growth inhibition was -9% (inactive).

Consider `CCCc1cc(=O)oc2c3c(c4c(c12)OC(C)(C)CC4)O[C@H](C)[C@H](C)C3=O`, for which the growth inhibition was -18% (inactive).

In the case of `CC1(C)COC(c2cccc(C(O)c3ccc(Cl)cc3)c2)=N1` (stereo not given), the growth inhibition was -19% (inactive).

Consider `CCOC(=O)c1cc(NC(=O)c2cc(NC(=O)c3cc(NC(=O)c4c(-c5ccccc5)noc4C)cn3C)cn2C)cn1C`, for which the growth inhibition was -3% (inactive).

Regarding `O=C(N/N=C/c1ccccc1O)c1ccccc1-n1cccc1`, the growth inhibition is 30% (inactive).

For the compound `O=C1CN(CCN2CCOCC2)CC(=O)N2Cc3ccccc3CN12`, the growth inhibition is 7% (inactive).

In the case of `CCC[CH2][Sn]([CH2]CCC)([NH]c1ncnc2[nH]cnc12)[NH]c1ncnc2[nH]cnc12`, the growth inhibition was 14% (inactive).

As to `Oc1ccc(Br)cc1C=Nc1c(NC2CCCCC2)oc2ccc(Br)cc12`, the growth inhibition is 3% (inactive).

For the compound `Cc1cc2c(C(C)C)c(O)c(O)c3coc(/c1=c1/c(C)cc4c(C(C)C)c(=O)c(=O)c5coc1c45)c32`, the growth inhibition is 23% (inactive).

`O=C1c2ccccc2C(=O)N1/N=C\c1ccccc1[N+](=O)[O-]`: the growth inhibition was -2% (inactive).

As to `O[C@H](CNCCS)[C@@H](O)CNCCS`, the growth inhibition is 2% (inactive).

Turning to `C[C@]12CC[C@H](O)CC1=CC[C@@H]1C2CC[C@]2(C)C(=O)N(N)C(=O)CC12` (stereo not given in full), the growth inhibition was -24% (inactive).

In the case of `O=C(C(/C=N/C(=S)NCc1ccccc1)=C(/O)c1ccccc1)c1ccccc1`, the growth inhibition is -1% (inactive).

Regarding `C=CC1(c2ccc(-c3ccccc3)cc2)OCCO1`, the growth inhibition is 2% (inactive).

Regarding `C=C1CC(COc2ccc3c(C)cc(=O)oc3c2)(c2ccccc2)OC1=O` (stereo not given), the growth inhibition is -6% (inactive).

`CN(C)CCCNc1c2ccccc2nc2ccc([N+](=O)[O-])cc12`: the growth inhibition is 13% (inactive).

As to `CN1CCC(OC(=O)c2ccc3ncccc3c2)CC1`, the growth inhibition was -2% (inactive).

For `COc1ccc(/C=C2/C(=O)N(C(=O)c3ccccc3O)N=C2C)cc1OC`, the growth inhibition is -1% (inactive).

As to `CC1([N+](=O)[O-])C(=O)C2(N3CCOCC3)CCCC2C1c1ccccc1` (stereo not given), the growth inhibition was -7% (inactive).

`COc1ccc(C2=C(Cl)C(=O)N(c3ccc(C)cc3)C(=O)C2(Cl)Cl)cc1`: the growth inhibition was -2% (inactive).

On to `COc1ccnc(-c2cc(OC)cc(/C(N)=N/O)n2)c1`, for which the growth inhibition was -4% (inactive).

For the compound `Nc1ccccc1CCc1ccccc1`, the growth inhibition was 0% (inactive).

As for `COC(=O)c1ccc(OCCC(=O)CCl)cc1`, the growth inhibition was 1% (inactive).

Regarding `CCCCCCCCCCCCS(=O)(=O)CC(Br)C(=O)c1ccco1` (stereo not given), the growth inhibition is 42% (inactive).

As to `FC(F)(F)C(F)(F)C1(F)C(F)(F)C(F)(F)C(F)(F)C(F)(F)C1(F)F`, the growth inhibition is -2% (inactive).

As to `O=C(O)C(O)C(O)C(O)C(O)CO.[Ag]` (stereo not given), the growth inhibition was 99% (active).

The record behind these values is PubChem BioAssay (NCI).
